HCV inhibitor: blocks hepatitis C virus | Huh7.5.1 HCVcc-Cre infection, luciferase reporter, 44 h | Potency, µM (doses to about 41.8 µM), for inactives: top-dose activity change, negative = inhibition, most hits filed as inhibitors | actives 3.4% (n = 340,000) | AID 651820; active = well fitted inhibition curve with a large enough effect; inconclusive = small, poorly fitted or top-dose-only effect, or another doubt; inactive = no such curve, though single readings can be large or run the other way; also: potency is read from the fitted curve at half-maximal effect; % is scaled to controls: 0 for no effect and ±100 for the full control effect
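Cells seeded at 1,000/well and cultured 4 h, then compounds added followed by HCVcc-Cre virus (~0.5 moi). After 44 h further culture, luciferase substrate was added, plates held 15 min at room temperature, and luminescence read for 15 sec.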
Lassa entry inh: blocks Lassa virus binding to or entry into cells; Lassa virus pseudotype entry inhibition, cell reporter; Potency, µM (doses to about 37.9 µM), for inactives: top-dose activity change, negative = inhibition, hits mostly inhibitors; actives 1.2% (n = 300,000); AID 540256; calls by dose curve; tested in HEK293 cells; also: potency is read from the fitted curve at half-maximal effect; % is scaled to controls: 0 for no effect and ±100 for the full control effect; nearly all actives have a fitted effect of over 50% in size
Shiga inhibitor: blocks Shiga toxin action in Vero cells | Vero cells, Shiga toxin protein synthesis inhibition reporter | inhibition, % at 38.7 µM | actives 9.2% (n = 290,000) | AID 2315; in the data active = inhibition mostly above about 28%, no sharp cut-off; inactive = mostly below about 43%; also: 0% is about no effect
Cycloheximide cs: affects cycloheximide protein synthesis inhibition readout, counter-screen; max response, %; AID 2314; actives 12% (n = 300,000); cell reporter, cycloheximide protein synthesis inhibition counterscreen; in the data active = max response mostly above about 13%, no sharp cut-off; inactive = mostly below about 14%; also: read at 38.3 µM for the half of the compounds with a filed dose; 0% is about no effect
MARV entry inh: Marburg virus entry inhibition; Potency, µM (highest dose often 37.8 µM), without a hit: top-dose activity change, negative = inhibition, hits mostly inhibitors; Marburg virus pseudotyped entry inhibition, cell reporter; actives 1.8% (n = 300,000); calls by dose curve; tested in HEK293 cells; also: potency is read from the fitted curve at half-maximal effect; % is scaled to controls: 0 for no effect and ±100 for the full control effect
FMDV inh: foot and mouth disease virus antiviral activity; AID 1159524; Potency, µM (doses to about 57.9 µM), for the others: at the highest dose activity change, negative = inhibition, most hits filed as inhibitors; actives 1.2% (n = 410,000); FMDV antiviral cell-based qHTS; calls by dose curve; tested in HEK293T cells; also: read-out not given here; potency is read from the fitted curve at half-maximal effect; % is scaled to controls: 0 for no effect and ±100 for the full control effect; nearly all actives have a fitted effect of over 45% in size
Starred values were filed as active, the others as inactive; ? = inconclusive; nt = not tested or not shown; ! = a repeat was not active; [ ] = another dose, or the depositor's remark. This is a sample that favours compounds with a hit; in the whole collection about 13% have one here.

SMILES | HCV inhibitor | Lassa entry inh | Shiga inhibitor | Cycloheximide cs | MARV entry inh | FMDV inh
COc1ccc(-c2nnc(SCC(=O)Nc3ccccc3OC)o2)cc1 | 6.5% | -26.4% | 57.6* | 24.8* | ? | 23.2%
COc1cc(C#Cc2c(-c3cncn3C)n(C)c3ccc(-c4cnc(OC)nc4)cc23)cc(OC)c1 | ? | nt | nt | nt | nt | 0.0%
CCN(CC)c1ccc(C=N/C(C#N)=C(\N)C#N)cc1 | -24.3% | 23.7% | 54.1* | 27.7* | 29.7% | 42.3%
COc1ccc(Cn2c(=O)sc3ccccc32)cc1 | 2.4% | 21.1% | -1.2 | 0.5 | 15.9% | 4.2%
CN(C)c1cccc(C(=O)NNC(=O)CSc2ccccc2)c1 | 3.8% | -1.1%[46.1 µM] | 25.6 | 12.8* | 3.0%[46.1 µM] | 2.1%
S=C(Nc1cccnc1)N1CCc2ccccc21 | 17.3% | nt | -4.2 | -0.7 | nt | -1.6%
C=CCCCCCCCCCBr | nt | nt | 6.1 | -6.0 | nt | nt
CC(C)(C)OC(=O)NNC(=O)c1ccc(Cl)cc1 | 14.9% | 1.0% | 25.7 | 13.4* | -3.0% | 8.2%
COc1ccc(/C=N/NC(=O)c2cc(C)oc2C)cc1OCc1ccccc1 | ? | ? | 31.6 | 12.3* | ? | ?
Cc1cc(I)ccc1Nc1c(C(=O)NOCC2CC2)cc(F)c(F)c1F | nt | nt | 58.2* | 16.7* | nt | ?
COc1ccc(C(=O)N(Cc2ccc(N(C)C)cc2)CC2CCCO2)cc1 (stereo unspecified) | nt | ? | nt | nt | 5.8%[46.1 µM] | 12.1%
O=C(O)c1cc(-c2ccc3c(c2)OCO3)nc2ccccc12 | 8.5% | 0.5% | -5.1 | -1.4 | -2.5% | 38.3%
O=C1NC(=S)N(c2ccc(F)cc2)C(=O)/C1=C/c1ccccc1O | 14.1% | nt | 36.7 | 12.4* | nt | ?
Cc1cccn2c(=O)c(C=O)c(N3CCCCCC3)nc12 | -2.6% | 0.9% | -8.7 | -1.1 | -18.6% | -11.6%
O=C(C=Cc1ccc(Cl)s1)c1ccc(Cl)s1 | 1.4% | 12.9%[46.1 µM] | nt | nt | -19.7%[46.1 µM] | 32.5%
CCOc1ccc(CN2CCNC(=O)C2CC(=O)NCCCn2ccnc2)cc1 (stereo unspecified) | 6.2% | nt | 9.7 | 6.4 | nt | -8.8%
Brc1ccc(-c2noc(CCc3ccccc3)n2)cc1 | 22.0% | 28.3% | nt | nt | ? | 43.6%
O=Cc1ccccc1Oc1ccccc1 | 7.8% | -6.0% | 16.7 | 0.5 | 4.1% | -8.7%
CC1(C(=O)OCC(=O)Nc2ccccc2)CC1(Cl)Cl (stereo unspecified) | 6.8% | 1.0% | 66.7* | 33.7* | ? | 32.6%
COc1cc(/C=C/C(=O)Nc2cccnc2)cc(OC)c1OC | ? | nt | 13.4 | -1.0 | nt | 13.5%
COc1cc(C(C#N)N2N=C(c3ccccc3)CC2c2ccccc2)ccc1O (stereo unspecified) | -11.0% | 10.2% | 86.9* | 29.8* | 2.3% | 73.2%
Cc1ccc(OC(=O)c2sc3ncn(C)c(=O)c3c2C)cc1 | ? | 29.1% | 141.6* | 41.0* | ? | 45.8%
CCCN(CCC)CCCNC(=O)Cn1ncc2c3ccccc3n(Cc3ccc(F)cc3)c2c1=O | nt | -1.3%[46.1 µM] | nt | nt | -18.7%[46.1 µM] | -14.2%
COc1ncc(C2=CC(=O)CC(C)(C)C2)cn1 | 11.4% | nt | nt | nt | nt | -8.2%
Cc1ccc(-c2nc(C#N)c(NCc3ccco3)o2)cc1 | -25.9% | 5.2% | 88.9* | 54.4* | 8.1% | 47.6%
SMILES | HCV inhibitor | Lassa entry inh | Shiga inhibitor | Cycloheximide cs | MARV entry inh | FMDV inh
Cc1ccc(Nc2ccc(C(=O)NCCc3ccccc3)cn2)cc1 | -13.3% | -18.3% | 15.0 | 11.6* | 10.9% | 9.9%
CC1CCN(CC(=O)Nc2ccccc2C#N)CC1 | -4.9% | -1.0% | 8.0 | -0.2 | -1.7% | -3.9%
CCCN(CCC(=O)Nc1cc(OC)cc(OC)c1)CC1CC1 | -25.9% | 4.8% | -8.9 | -3.1 | ? | -9.5%
CCOc1cc(/C=N/OC(C)=O)ccc1OCc1ccccc1 | ? | 0.1% | 18.1 | 11.7* | -19.4%[14.2 µM] | 29.3%
COc1cc(/C=N/NC(=O)C(=O)/C=C2\NC3(CCCC3)Cc3ccccc32)ccc1O | ? | -19.8% | -6.9 | -3.3 | ? | ?
O=C1NC(=S)N(c2ccccc2)C(=O)/C1=C/c1ccco1 | 20.9% | 21.0%[46.1 µM] | nt | 0.9 | ? | 35.5µM*
CCOc1cccc(C(=O)NC(=S)Nc2ccc(N3CCN(CC)CC3)cc2)c1 | ? | -29.4% | 50.8 | 0.4 | ? | 4.1%
CC(C)CN(CCNC(=O)CCN1N=C(c2ccccc2)CCC1=O)CC(C)C | nt | ? | nt | nt | nt | -5.6%
Cc1ccc(C(=O)CNc2ccccc2)cc1 | -9.5% | 1.8% | 47.0* | 34.0* | -0.1%[46.1 µM] | 21.5%
CCOc1cc(/C=C2/SC(=S)N(Cc3ccccc3)C2=O)ccc1O | ? | nt | 41.7* | 16.4* | nt | 21.9%
CCn1cc(Cl)c(C(=O)Nc2ccc(OC)c(OC)c2)n1 | ? | -3.9%[46.1 µM] | 54.9* | 21.1* | -1.8%[46.1 µM] | 21.7%
CN(Cc1nccs1)C(=O)c1cc(COc2cccc3cnccc23)on1 | 6.31µM* | nt | -6.2 | 4.9 | nt | ?
C=CCn1c(C)c(/C=C/c2cc[n+](C)cc2)c2ccccc21 | ? | ? | nt | -2.6 | 2.82µM* | ?
CC1CCc2c(C(=O)NCc3ccco3)csc2C1 (stereo unspecified) | ? | -0.6% | 48.2 | 16.6* | -1.2%[46.1 µM] | 26.2%
Cn1c(=O)nc2n(Cc3ccccc3)c3ccccc3cc-2c1=O | -5.5% | 7.1% | 5.8 | -1.0 | ? | -19.1%
Cc1ccc(C(=O)N(Cc2sccc2C)C2CCS(=O)(=O)C2)cc1 (stereo unspecified) | -0.5% | ? | 6.2 | -2.9 | -8.5% | -17.0%
CC(=O)c1ccccc1NC(=O)CCNC(=O)c1ccco1 | 7.6% | 14.5% | 27.2 | 18.5* | 29.1%[46.1 µM] | 5.7%
Cc1cc(NC(=O)CCN2C(=O)/C(=C\c3ccccc3)SC2=S)no1 | 4.9% | 3.5% | 3.6 | -1.0 | -0.3% | 39.3%
O=C(Nc1cccnc1)c1cc(F)cc(F)c1 | 15.6% | 16.4% | 19.4 | -3.2 | ? | -18.7%
O=C(NNC(=O)c1ccccc1O)c1ccc(S(=O)(=O)Nc2ccccc2F)cc1 | 15.8µM* | 4.3% | nt | nt | 1.5%[46.1 µM] | 16.1%
Cc1ccc(O)c(N=Cc2sc3ccccc3c2Cl)c1 | -5.5% | 17.0% | 73.1* | 45.2* | 8.2% | 37.4%
Cc1ccc(NC(=O)c2ccc(OCC3CCCO3)cc2)nc1 (stereo unspecified) | -25.0% | ? | nt | nt | ? | ?
COc1cc(C(=S)N2CCOCC2)ccc1OS(=O)(=O)c1ccc(NC(C)=O)cc1 | ? | ? | 15.8 | -1.8 | ? | 12.6µM*

High-throughput results from PubChem BioAssay.
